# HT1080NT lethal: kills 2HG-producing HT-1080-NT fibrosarcoma cells; HT-1080-NT fibrosarcoma viability, CellTiter-Glo ATP luminescence, 48 h; Potency, µM (titrated, usually from 46.1 µM), without a hit: at the top dose activity, negative = less viability, most hits filed as cytotoxic; hit rate 1.6% among 360,000; AID 686970;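 also: NT is the 2HG producing partner of a matched IDH1 knockdown line; potency is read from the fitted curve at half-maximal effect; 0% = DMSO-treated cells and -100% = media-only wells without cells; nearly all actives have a fitted effect of over 55% in size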
#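 750 cells/well, RPMI + 5% FBS; 2 h settle, compound pin-transfer, 48 h at 37 degrees C. CellTiter-Glo 10 min RT, luminescence. Normalized to DMSO and media-only wells.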
# DT40 TDP1 no CPT: qHTS for Inhibitors of human tyrosyl-DNA phosphodiesterase 1 (TDP1): qHTS in cells in absence of CPT; DT40 Tdp1-/- hTDP1 cells, no CPT, ATP luminescence, 48 h; Potency, µM (series often up to 46.2 µM), for inactives: at the highest dose activity change, negative = growth inhibition, actives largely listed as inhibitors; hit rate 15% among 420,000; also: potency is read from the fitted curve at half-maximal effect; nearly all actives have a fitted effect of over 55% in size
#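 Stably hTDP1-transfected Tdp1-null chicken DT40 cells were treated with library compounds minus camptothecin and grown for at least 48 hr at 37 °C, after which cellular ATP was quantified by luminescence.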
# ALOX12 inh: blocks human arachidonate 12S-lipoxygenase; P18054; purified 12hLO, xylenol orange hydroperoxide absorbance; Potency, µM (doses to about 108 µM), for the others: top-dose activity change, negative = inhibition, usual class: inhibitors; hit rate 1.1% among 580,000; also: potency is read from the fitted curve at half-maximal effect
# Target sequence (P18054 whole entry, looked up): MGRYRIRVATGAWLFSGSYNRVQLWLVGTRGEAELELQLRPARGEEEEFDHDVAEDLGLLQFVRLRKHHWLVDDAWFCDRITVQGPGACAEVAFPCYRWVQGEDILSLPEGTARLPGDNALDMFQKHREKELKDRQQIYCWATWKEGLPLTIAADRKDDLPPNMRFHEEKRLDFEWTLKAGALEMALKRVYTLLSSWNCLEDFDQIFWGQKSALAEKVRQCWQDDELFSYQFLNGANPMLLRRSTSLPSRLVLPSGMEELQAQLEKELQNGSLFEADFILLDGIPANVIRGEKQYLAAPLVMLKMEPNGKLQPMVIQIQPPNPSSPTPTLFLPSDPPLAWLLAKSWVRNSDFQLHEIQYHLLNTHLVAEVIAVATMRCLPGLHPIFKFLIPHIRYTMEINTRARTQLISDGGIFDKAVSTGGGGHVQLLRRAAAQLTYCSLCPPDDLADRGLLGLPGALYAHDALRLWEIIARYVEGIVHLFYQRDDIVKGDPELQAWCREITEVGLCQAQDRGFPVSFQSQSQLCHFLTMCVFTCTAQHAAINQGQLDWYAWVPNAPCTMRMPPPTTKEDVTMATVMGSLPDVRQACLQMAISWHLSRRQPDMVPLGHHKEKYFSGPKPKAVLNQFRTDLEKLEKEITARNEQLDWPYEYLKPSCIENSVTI
#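 Purified human 12hLO (150 nM final) in 25 mM Hepes, 0.01% Triton X-100, pH 7.0 was preincubated 15 min at room temperature with compound. Then 40 uM arachidonic acid was added, 30 min. Hydroperoxide was read by Fe-XO absorbance ratio 573/405 nm.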
# TDP1 cell CPT: DT40-hTDP1 cell growth loss with CPT | hit rate 12% among 420,000 | chicken DT40 Tdp1-/-;hTDP1 cells + 20 nM CPT, ATP luminescence, 48 h | Potency, µM (series often up to 46.2 µM), for the others: top-dose activity change, negative = growth inhibition, hits mostly inhibitors; also: potency is read from the fitted curve at half-maximal effect; nearly all actives have a fitted effect of over 55% in size
#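 Chicken DT40 Tdp1-/- cells complemented with human TDP1, 400 cells/well, exposed to compounds plus 20 nM camptothecin for at least 48 h at 37 C; viability read as ATP content by CellTiter-Glo luminescence.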
# IL-1B inflam inh: inflammasome signaling inhibition, IL-1 beta readout. THP-1 LPS/ATP IL-1B secretion, AlphaLISA, 16 h; hits give low values. activity change, % at 57.5 µM. hit rate 4.7% among 360,000. AID 743279; in the data active = activity change below about -50%; inconclusive = mostly about -30% to -49%
#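 THP-1 cells pretreated 1 hr with compounds (up to 57.5 uM final), then stimulated with LPS (250 ng/mL final) plus ATP (1.25 mM final); secreted IL-1B measured by AlphaLISA after 16 hr, decreased signal indicating inhibition.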
# HT1080 IDH1KD tx: HT-1080 IDH1 knockdown cell toxicity (counter line). hit rate 2% among 360,000. HT-1080 IDH1 knockdown viability, ATP luminescence, 48 h. Potency, µM (titrated, usually from 46.1 µM), for inactives: at the highest dose activity, negative = toxicity, usual class: cytotoxic. AID 686971;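 also: potency is read from the fitted curve at half-maximal effect; 0% = DMSO wells and -100% = cell-free medium wells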
#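 Luminescent ATP read-out (CellTiter-Glo, 10 min at room temperature) after 48 h compound exposure at 37 °C gave viability of IDH1-knockdown HT-1080 cells. Activity was normalised to DMSO and cell-free wells, then fitted as concentration-response curves.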
# * = called active by the depositor; i = inactive; ? = inconclusive; nt = no result shown; [ ] = dose if it differs, or a comment. This is one part of a sample in which hits are shown more often than they occur. Unless noted, calls follow the shape of the dose curve; as a rule, active = well fitted curve in the direction sought with a large enough effect; inconclusive = small, poorly fitted or top-dose-only effect, or another doubt; inactive = no such curve, though single readings can be large; an effect the other way counts as inactive or inconclusive. Unless noted, % is scaled to controls: 0 for no effect and ±100 for the full control effect.
SMILES,HT1080NT lethal,DT40 TDP1 no CPT,ALOX12 inh,TDP1 cell CPT,IL-1B inflam inh,HT1080 IDH1KD tx
Cc1ccc(Sc2ccc(C=C3C(=O)N(C)C(=O)N(C)C3=O)o2)cc1,25%,18µM*,35µM*,18µM*,-12,13%
Cc1ccc(Nc2nnc(-c3ccc(C)c(S(=O)(=O)NCc4nc5ccccc5[nH]4)c3)c3ccccc23)cc1,nt,?,-8%,?,nt,nt
O=c1c2ccccc2nc(/C=C\c2ccccc2F)n1-c1ccc(O)cc1,nt,?,0%,?,nt,nt
Cc1nn(Cc2ccccc2Cl)c(C)c1C(=O)NC1CCCc2ccccc21 (configuration not stated),0%,-9%,4%,-2%,24,2%
c1cc(N2CCCC3(CCNCC3)C2)ccn1,nt,9.2µM*,8%[57.4 µM],9.2µM*,nt,nt
c1ccc(N2CCN(c3ccccc3)CC2)cc1,nt,-16%,nt,10%,nt,nt
COc1ccc(-c2cc([C@H]3CN4CC[C@H]3C[C@@H]4CNC(=O)NC(C)C)nc(C)n2)cc1OC,nt,nt,32µM*,nt,nt,nt
Cc1[nH]nc2c1C(c1cccc(OCC(C)C)c1)SCC(=O)N2 (configuration not stated),nt,nt,21%,nt,nt,nt
Oc1cc[c]([Hg][Cl])cc1,nt,0.27µM*,nt,0.3µM*,nt,nt
C=CC[C@@H](CC(=O)N(CCO)Cc1ccccc1)C(=O)NC[C@H](OC(=O)[C@@H](CC=C)CC(=O)OC(C)(C)C)c1ccccc1,-17%,-79%,-16%,21µM*,?,-25%
CCCNC(=O)COC(=O)c1cn(C)c2ccccc12,nt,nt,-12%,nt,nt,nt
CCc1ccc(N2C(=O)NC(=O)/C(=C\C=C\c3ccco3)C2=O)cc1,0%,3.3µM*,0%,3.7µM*,-96*,-12%
COC(=O)[C@@H]1[C@@H](CO)[C@@H]2Cn3c(ccc(Br)c3=O)[C@H]1N2S(=O)(=O)c1cn(C)cn1,nt,nt,0%,nt,nt,nt
Cc1cccc(C)c1-n1nnnc1C(c1ccccc1OC(F)(F)F)N1CCC(n2c(=O)[nH]c3ccccc32)CC1 (configuration not stated),17%,5.8µM*,1%,8.2µM*,-81*,-1%
COc1cc2c3c(c1OC)Oc1ccc(cc1)C[C@H]1c4c(cc(OC)c(OC)c4Oc4ccc(cc4)C[C@@H]3N(C)CC2)CCN1C,-17%,18µM*,-23%,16µM*,-3,-25%
CCCN1CC2(CCN(C)CC2)CC1C(=O)N(C)Cc1ccon1 (configuration not stated),nt,nt,3%,nt,nt,nt
O=c1c2ccccc2nc(/C=C/c2ccc([N+](=O)[O-])o2)n1-c1ccc(O)cc1,?,2.3µM*,-21%,2.3µM*,-88*,2.6µM*
CCN(C1CCOCC1)C1CNC1,nt,nt,6%,nt,nt,nt
CC(O)(c1ccncc1)c1nc(-c2cccc(C(F)(F)F)c2)cs1 (configuration not stated),2%,21µM*,-1%,23µM*,2,-15%
CCN(CC)C(=O)c1ccc(NC(=O)c2cc(S(=O)(=O)N3CCCCCC3)ccc2OC)cc1,-12%,?,-3%,-30%,-2,-12%
CC[C@H]1CN2CC[C@H]1C[C@@H]2CNC(=O)N1CCOCC1,nt,nt,104%[176 µM],nt,nt,nt
O=C(O)Cn1cc(/C=C2\C(=O)NC(=O)N(Cc3ccco3)C2=O)c2ccccc21,2%,?,?,0.73µM*,5,-13%
CC(C)CCOP(=O)(c1ccc(N(C)C)cc1)C(O)c1ccccc1 (configuration not stated),-10%,?,-14%,?,14,2%
CCN1CCN(c2cc(N3CCCC3)c(F)cc2[N+](=O)[O-])CC1,-12%,16µM*,?,?,-7,1%
CC1=CC(=C2C(=O)NC(=O)NC2=O)C=C(C(F)(F)F)N1C(C)C,14%,2%,-5%,-1%,-3,5%
SMILES,HT1080NT lethal,DT40 TDP1 no CPT,ALOX12 inh,TDP1 cell CPT,IL-1B inflam inh,HT1080 IDH1KD tx
O=S(=O)(NCc1ccncc1)c1ccc(F)c(F)c1,2%,6.5µM*,-3%,10µM*,2,-17%
C=C[C@H]1CN2CC[C@H]1C[C@@H]2CNS(=O)(=O)Cc1ccccc1,nt,nt,56%[176 µM],nt,nt,nt
COC1C(O)C(C)O[C@H](OC2CC[C@@]3(C=O)C4CC[C@]5(C)C(C6=CC(=O)OC6)CC[C@@]5(O)C4CC[C@@H]3C2)C1O (some centres not stated),nt,0.37µM*,nt,0.65µM*,nt,nt
Cc1cccc(-n2c(/C=C/c3ccccc3O)nc3ccccc3c2=O)c1,nt,?,-42%,?,nt,nt
CCOC(=O)C1=C(Cc2ccc(Cl)cc2)C(=O)c2ccccc2C1=O,11µM*,4.6µM*,nt,4.6µM*,-89*,10µM*
S=C(NCCc1ccccc1)N1Cc2cc(-c3ccccc3)ccc2-n2nncc2C1,-10%,?,?,?,-3,?
CCCCn1c(C)c(C(=O)OCC)c2c(CN3CCCC3)c(O)ccc21,?,12µM*,?,18µM*,-79*,-30%
COc1ccc(CN2CCN(C(=O)COc3cccc(C)c3)CC2)c(OC)c1,4%,?,?,?,-11,-18%
CCOC(=O)Cc1csc(NC(=O)c2c(O)c3ccccc3n(CCC(C)C)c2=O)n1,11%,4.6µM*,7%,4.1µM*,12,3%
COC[C@H]([C@@H](O)[C@@H](O)C(=O)NCC[C@@H](C)c1nc(/C=C/C[C@H]2OC3(C[C@H](O)[C@H]2C)OC([C@@H](C[C@@H](O)[C@@H](C)[C@@H](O)[C@@H](C)/C=C(C)/C(C)=C/C=C/C(C)=C\C#N)OC)[C@@H](OP(=O)(O)O)C3(C)C)co1)N(C)C (some centres not stated),nt,0.0016µM*,5%[6.33 µM],0.0022µM*,nt,nt
COc1cc2c(cc1OCc1ccccc1)NC(=O)C21CCN(c2nc(C)cnc2C)CC1,nt,nt,1%,nt,nt,nt
Clc1cccc(N2Cc3cc(-c4ccccc4)ccc3-n3nncc3C2)c1,10µM*,3.7µM*,-55%,2.6µM*,-110*,10µM*
O=c1c2ccccc2nc(/C=C/c2cccnc2)n1Cc1ccccc1,?,23µM*,?,?,?,?
COc1ccc(-c2cccc3c2CCNC3)cc1OC,nt,nt,30%,nt,nt,nt
COc1ccc(CNC[C@H]2C[C@@H]3CCN2C[C@@H]3c2cc(C3CCCCC3)nn2C)cc1,nt,nt,42%[176 µM],nt,nt,nt
CC[C@H]1CN2CC[C@H]1C[C@@H]2CNC(=O)c1ccco1,nt,nt,97%[176 µM],nt,nt,nt
CC(=O)c1cccc(NC(=O)c2cc3c(s2)-c2c(C)cccc2OC3)c1,nt,16µM*,?,?,nt,nt
COc1cccc2c1C(=O)c1c(O)c3c(c(O)c1C2=O)CC(O)(C(C)=NO)CC3OC1CC(N)C(O)C(C)O1 (configuration not stated),?,0.18µM*,1%,0.21µM*,-97*,10µM*
